Common to all, as to experiment: PBM; 200 nM protein, PBS
Common to all, as to conditions: dsDNA, one strand shown

Experiment [1] concerns the target HESX1 (Homo sapiens, UniProt Q9UBX0 95-180, R165K).
Experiment [2] addresses HESX1 (Homo sapiens, UniProt Q9UBX0 95-180).
In experiment [3] the target is PRRX1 (Homo sapiens, UniProt P54821 80-166, F113S).
Experiment [4] deals with MSX2 (Homo sapiens, UniProt P35548 130-214, R199I).
Experiment [5] deals with ALX1 (Homo sapiens, UniProt Q15699 118-204, L144V).
Sequence of ALX1 (Homo sapiens, UniProt Q15699 118-204, L144V) (Q15699 118-204 L144V): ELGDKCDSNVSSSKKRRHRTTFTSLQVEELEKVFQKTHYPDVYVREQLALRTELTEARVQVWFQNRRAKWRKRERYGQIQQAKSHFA
In experiment [6] the target is ALX1 (Homo sapiens, UniProt Q15699 118-204, L144R).
Sequence of ALX1 (Homo sapiens, UniProt Q15699 118-204, L144R) (Q15699 118-204 L144R): as the sequence (Q15699 118-204 L144V) above, with V27R counted along it
For experiment [7], the target named is MSX2 (Homo sapiens, UniProt P35548 130-214).
Sequence of MSX2 (Homo sapiens, UniProt P35548 130-214) (P35548 130-214): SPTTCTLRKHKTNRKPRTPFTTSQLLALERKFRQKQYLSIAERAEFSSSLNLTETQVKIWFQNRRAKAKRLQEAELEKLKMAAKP
A further experiment has as its target T1, PAX4 (Homo sapiens, UniProt O43316 9-242, F177Y).
T1 sequence: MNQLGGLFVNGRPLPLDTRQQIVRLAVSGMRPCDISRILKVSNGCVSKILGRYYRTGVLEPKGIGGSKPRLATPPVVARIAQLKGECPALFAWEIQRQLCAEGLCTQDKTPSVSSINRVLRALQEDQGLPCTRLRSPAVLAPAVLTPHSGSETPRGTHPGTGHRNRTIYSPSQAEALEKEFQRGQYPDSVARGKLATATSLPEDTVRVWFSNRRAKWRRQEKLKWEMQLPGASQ

Experiment [8] addresses PROP1 (Homo sapiens, UniProt O75360 56-141).
The target of experiment [9] is HESX1 (Homo sapiens, UniProt Q9UBX0 95-180, R109Q).
Sequence of HESX1 (Homo sapiens, UniProt Q9UBX0 95-180, R109Q) (Q9UBX0 95-180 R109Q): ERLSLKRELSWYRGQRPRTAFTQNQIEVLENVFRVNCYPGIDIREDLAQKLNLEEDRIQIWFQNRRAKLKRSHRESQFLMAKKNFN
Experiment [10] has as its target PROP1 (Homo sapiens, UniProt O75360 56-141, R99H).
Experiment [11] addresses HESX1 (Homo sapiens, UniProt Q9UBX0 95-180, P111T).
The target of another experiment is ALX3 (Homo sapiens, UniProt O95076 139-225, L168V).
Sequence of ALX3 (O95076 139-225 L168V): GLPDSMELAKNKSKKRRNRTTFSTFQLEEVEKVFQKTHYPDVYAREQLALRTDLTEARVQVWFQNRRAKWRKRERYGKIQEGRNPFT
Experiment [12] concerns the target PROP1 (Homo sapiens, UniProt O75360 56-141, F88S).
Experiment [13] concerns the target MSX2 (Homo sapiens, UniProt P35548 130-214, F161Y).
Experiment [14] deals with HESX1 (Homo sapiens, UniProt Q9UBX0 95-180, F115L).
Sequence of HESX1 (Homo sapiens, UniProt Q9UBX0 95-180, F115L) (Q9UBX0 95-180 F115L): as the sequence (Q9UBX0 95-180 R109Q) above, with Q15R, F21L counted along it
Experiment [15] has as its target ALX1 (Homo sapiens, UniProt Q15699 118-204).
The target in experiment [16] is PRRX1 (Homo sapiens, UniProt P54821 80-166).
Sequence of PRRX1 (Homo sapiens, UniProt P54821 80-166) (P54821 80-166): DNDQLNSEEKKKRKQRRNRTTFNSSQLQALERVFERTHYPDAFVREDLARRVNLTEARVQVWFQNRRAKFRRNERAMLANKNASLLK
For experiment [17], the target named is ALX4 (Homo sapiens, UniProt Q9H161 200-286).
Sequence of ALX4 (Homo sapiens, UniProt Q9H161 200-286) (Q9H161 200-286): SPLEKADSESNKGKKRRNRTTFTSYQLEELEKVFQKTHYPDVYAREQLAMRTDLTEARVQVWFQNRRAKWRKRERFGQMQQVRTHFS
In experiment [18] the target is ALX4 (Homo sapiens, UniProt Q9H161 200-286, Q225E).
Sequence of ALX4 (Homo sapiens, UniProt Q9H161 200-286, Q225E) (Q9H161 200-286 Q225E): as the sequence (Q9H161 200-286) above, with Q26E counted along it
Experiment [19] deals with HOXD13 (Homo sapiens, UniProt P35453 263-343, T313R).
Sequence of HOXD13 (Homo sapiens, UniProt P35453 263-343, T313R) (P35453 263-343 T313R): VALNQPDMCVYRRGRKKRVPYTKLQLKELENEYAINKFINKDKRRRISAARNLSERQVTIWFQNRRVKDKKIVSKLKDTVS
Experiment [20] concerns the target HOXD13 (Homo sapiens, UniProt P35453 263-343).
The target of experiment [21] is HOXD13 (Homo sapiens, UniProt P35453 263-343, T313A).
Sequence of HOXD13 (Homo sapiens, UniProt P35453 263-343, T313A) (P35453 263-343 T313A): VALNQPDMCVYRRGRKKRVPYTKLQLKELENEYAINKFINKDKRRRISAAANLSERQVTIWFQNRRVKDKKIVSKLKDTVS
For experiment [22], the target named is HOXA2 (Homo sapiens, UniProt O43364 129-215, R185T).
Sequence of HOXA2 (Homo sapiens, UniProt O43364 129-215, R185T) (O43364 129-215 R185T): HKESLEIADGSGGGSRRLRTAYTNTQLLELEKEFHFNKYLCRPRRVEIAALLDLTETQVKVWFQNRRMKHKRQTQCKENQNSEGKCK
Experiment [23] deals with HOXA2 (Homo sapiens, UniProt O43364 129-215, R185K).
Sequence of HOXA2 (Homo sapiens, UniProt O43364 129-215, R185K) (O43364 129-215 R185K): as the sequence (O43364 129-215 R185T) above, with T57K counted along it
Experiment [24] addresses HOXA2 (Homo sapiens, UniProt O43364 129-215, Y150S).
In experiment [25] the target is HOXA2 (Homo sapiens, UniProt O43364 129-215).
Sequence of HOXA2 (Homo sapiens, UniProt O43364 129-215) (O43364 129-215): as the sequence (O43364 129-215 R185T) above, with T57R counted along it
The target in experiment [26] is HOXC10 (Homo sapiens, UniProt Q9NYD6 254-340).
Sequence of HOXC10 (Homo sapiens, UniProt Q9NYD6 254-340) (Q9NYD6 254-340): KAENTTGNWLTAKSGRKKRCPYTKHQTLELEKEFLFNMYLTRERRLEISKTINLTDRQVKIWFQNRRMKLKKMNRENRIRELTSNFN
Experiment [27] concerns the target HOXC10 (Homo sapiens, UniProt Q9NYD6 254-340, K271E).
Experiment [28] has as its target HOXB6 (Homo sapiens, UniProt P17509 132-218, K202E).
The target in experiment [29] is NKX3-2 (Homo sapiens, UniProt P78367 192-278, P234S).
Sequence of NKX3-2 (Homo sapiens, UniProt P78367 192-278, P234S) (P78367 192-278 P234S): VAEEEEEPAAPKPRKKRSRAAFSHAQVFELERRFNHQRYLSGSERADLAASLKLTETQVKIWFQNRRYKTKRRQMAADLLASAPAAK
The target of experiment [30] is HOXB6 (Homo sapiens, UniProt P17509 132-218).
Sequence of HOXB6 (Homo sapiens, UniProt P17509 132-218) (P17509 132-218): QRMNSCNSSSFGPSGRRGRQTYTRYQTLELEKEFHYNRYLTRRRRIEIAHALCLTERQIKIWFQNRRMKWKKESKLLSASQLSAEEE
Experiment [31] has as its target NKX3-2 (Homo sapiens, UniProt P78367 192-278).

Nine sequences from article PMC11006913 can be followed below.

Sequence of HESX1 (Homo sapiens, UniProt Q9UBX0 95-180, R165K) (Q9UBX0 95-180 R165K): as the sequence (Q9UBX0 95-180 R109Q) above, with Q15R, R71K counted along it
Sequence of HESX1 (Homo sapiens, UniProt Q9UBX0 95-180, P111T) (Q9UBX0 95-180 P111T): as the sequence (Q9UBX0 95-180 R109Q) above, with Q15R, P17T counted along it
Sequence of HESX1 (Homo sapiens, UniProt Q9UBX0 95-180) (Q9UBX0 95-180): as the sequence (Q9UBX0 95-180 R109Q) above, with Q15R counted along it
Sequence of PROP1 (Homo sapiens, UniProt O75360 56-141, F88S) (O75360 56-141 F88S): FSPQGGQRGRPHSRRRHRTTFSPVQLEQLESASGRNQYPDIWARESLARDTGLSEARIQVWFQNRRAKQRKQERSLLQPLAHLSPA
Sequence of PROP1 (Homo sapiens, UniProt O75360 56-141, R99H) (O75360 56-141 R99H): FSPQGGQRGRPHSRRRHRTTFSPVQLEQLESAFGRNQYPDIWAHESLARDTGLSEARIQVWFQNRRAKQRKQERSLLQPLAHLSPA
Sequence of PROP1 (Homo sapiens, UniProt O75360 56-141) (O75360 56-141): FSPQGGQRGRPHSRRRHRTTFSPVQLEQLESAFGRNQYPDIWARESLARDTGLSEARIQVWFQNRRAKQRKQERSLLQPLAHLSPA
Sequence of ALX1 (Homo sapiens, UniProt Q15699 118-204) (Q15699 118-204): as the sequence (Q15699 118-204 L144V) above, with V27L counted along it
Sequence of HOXA2 (Homo sapiens, UniProt O43364 129-215, Y150S) (O43364 129-215 Y150S): as the sequence (O43364 129-215 R185T) above, with Y22S, T57R counted along it
Sequence of HOXB6 (Homo sapiens, UniProt P17509 132-218, K202E) (P17509 132-218 K202E): as the sequence (P17509 132-218) above, with K71E counted along it
Sequence of HOXC10 (Homo sapiens, UniProt Q9NYD6 254-340, K271E) (Q9NYD6 254-340 K271E): as the sequence (Q9NYD6 254-340) above, with K18E counted along it
Sequence of MSX2 (Homo sapiens, UniProt P35548 130-214, R199I) (P35548 130-214 R199I): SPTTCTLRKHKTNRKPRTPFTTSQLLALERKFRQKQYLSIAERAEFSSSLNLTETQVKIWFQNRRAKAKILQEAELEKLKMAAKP
Sequence of PRRX1 (Homo sapiens, UniProt P54821 80-166, F113S) (P54821 80-166 F113S): as the sequence (P54821 80-166) above, with F34S counted along it
Sequence of NKX3-2 (Homo sapiens, UniProt P78367 192-278) (P78367 192-278): as the sequence (P78367 192-278 P234S) above, with S43P counted along it
Sequence of MSX2 (Homo sapiens, UniProt P35548 130-214, F161Y) (P35548 130-214 F161Y): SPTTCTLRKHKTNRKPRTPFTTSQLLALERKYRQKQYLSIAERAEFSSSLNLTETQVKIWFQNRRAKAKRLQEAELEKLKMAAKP
Sequence of HOXD13 (Homo sapiens, UniProt P35453 263-343) (P35453 263-343): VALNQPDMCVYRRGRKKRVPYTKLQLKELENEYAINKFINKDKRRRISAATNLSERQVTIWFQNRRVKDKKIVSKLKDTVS

On to ATGTTAAT, for which the binding signal was 8.98 upbm affinity estimate (log intensity, higher = more binding, comparable within an allelic series) with HESX1 [1] and 9.41 upbm affinity estimate (log intensity, higher = more binding, comparable within an allelic series) with HESX1 [2].
With AATTATCA, the binding signal in the experiment with HESX1 [1] was 11.4 upbm affinity estimate (log intensity, higher = more binding, comparable within an allelic series); with PRRX1 [3], 11.2 upbm affinity estimate (log intensity, higher = more binding, comparable within an allelic series); with HESX1 [2], 11.5 upbm affinity estimate (log intensity, higher = more binding, comparable within an allelic series); with MSX2 [4], 12.3 upbm affinity estimate (log intensity, higher = more binding, comparable within an allelic series); with ALX1 [5], 11.3 upbm affinity estimate (log intensity, higher = more binding, comparable within an allelic series); with ALX1 [6], 11.1 upbm affinity estimate (log intensity, higher = more binding, comparable within an allelic series). The binding signal with MSX2 [7] was 13.3 upbm affinity estimate (log intensity, higher = more binding, comparable within an allelic series); with PAX4, 10.9 upbm affinity estimate (log intensity, higher = more binding, comparable within an allelic series); with PROP1 [8], 11 upbm affinity estimate (log intensity, higher = more binding, comparable within an allelic series); in the experiment with HESX1 [9] it was 8.56 upbm affinity estimate (log intensity, higher = more binding, comparable within an allelic series); with PROP1 [10] it was 10.6 upbm affinity estimate (log intensity, higher = more binding, comparable within an allelic series); in the experiment with HESX1 [11], 10.1 upbm affinity estimate (log intensity, higher = more binding, comparable within an allelic series). The binding signal is 9.73 upbm affinity estimate (log intensity, higher = more binding, comparable within an allelic series) with ALX3; 7.71 upbm affinity estimate (log intensity, higher = more binding, comparable within an allelic series) with PROP1 [12]; 13 upbm affinity estimate (log intensity, higher = more binding, comparable within an allelic series) with MSX2 [13]; 7.79 upbm affinity estimate (log intensity, higher = more binding, comparable within an allelic series) with HESX1 [14]; 12 upbm affinity estimate (log intensity, higher = more binding, comparable within an allelic series) in the experiment with ALX1 [15]; 13.3 upbm affinity estimate (log intensity, higher = more binding, comparable within an allelic series) with PRRX1 [16].
Take CGCGCGAG: the binding signal in the experiment with HESX1 [1] was 6.55 upbm affinity estimate (log intensity, higher = more binding, comparable within an allelic series); in the experiment with ALX4 [17], 8.39 upbm affinity estimate (log intensity, higher = more binding, comparable within an allelic series); with ALX4 [18], 8.37 upbm affinity estimate (log intensity, higher = more binding, comparable within an allelic series); with HESX1 [2], 6.52 upbm affinity estimate (log intensity, higher = more binding, comparable within an allelic series); with HOXD13 [19], 9.52 upbm affinity estimate (log intensity, higher = more binding, comparable within an allelic series); with HOXD13 [20] it was 9.48 upbm affinity estimate (log intensity, higher = more binding, comparable within an allelic series). Besides, the binding signal with HESX1 [9] is 6.5 upbm affinity estimate (log intensity, higher = more binding, comparable within an allelic series); with HESX1 [11], 6.55 upbm affinity estimate (log intensity, higher = more binding, comparable within an allelic series); in the experiment with HOXD13 [21], 9.67 upbm affinity estimate (log intensity, higher = more binding, comparable within an allelic series); in the experiment with HESX1 [14], 6.44 upbm affinity estimate (log intensity, higher = more binding, comparable within an allelic series).
GAGCAGCC: the binding signal with HESX1 [1] is 6.52 upbm affinity estimate (log intensity, higher = more binding, comparable within an allelic series); with ALX4 [17], 8.07 upbm affinity estimate (log intensity, higher = more binding, comparable within an allelic series); in the experiment with ALX4 [18], 8.24 upbm affinity estimate (log intensity, higher = more binding, comparable within an allelic series); with HESX1 [2], 6.51 upbm affinity estimate (log intensity, higher = more binding, comparable within an allelic series); with HESX1 [9] it was 6.47 upbm affinity estimate (log intensity, higher = more binding, comparable within an allelic series); with HESX1 [11] it was 6.43 upbm affinity estimate (log intensity, higher = more binding, comparable within an allelic series). Moreover, the binding signal with HESX1 [14] is 6.53 upbm affinity estimate (log intensity, higher = more binding, comparable within an allelic series).
For the sequence TATGGTAA, the binding signal with HESX1 [1] is 7.45 upbm affinity estimate (log intensity, higher = more binding, comparable within an allelic series); with HESX1 [2] it was 7.53 upbm affinity estimate (log intensity, higher = more binding, comparable within an allelic series).
Regarding ATTATTTG, the binding signal with HESX1 [1] is 8.97 upbm affinity estimate (log intensity, higher = more binding, comparable within an allelic series); in the experiment with HESX1 [2] it was 8.9 upbm affinity estimate (log intensity, higher = more binding, comparable within an allelic series).
Take CCGAGGCC: the binding signal was 6.48 upbm affinity estimate (log intensity, higher = more binding, comparable within an allelic series) with HESX1 [1]; 6.46 upbm affinity estimate (log intensity, higher = more binding, comparable within an allelic series) with HESX1 [2]; 7.28 upbm affinity estimate (log intensity, higher = more binding, comparable within an allelic series) in the experiment with HOXA2 [22]; 10.4 upbm affinity estimate (log intensity, higher = more binding, comparable within an allelic series) in the experiment with HOXA2 [23]; 6.73 upbm affinity estimate (log intensity, higher = more binding, comparable within an allelic series) with PROP1 [8]; 6.41 upbm affinity estimate (log intensity, higher = more binding, comparable within an allelic series) with HESX1 [9]. In addition, the binding signal in the experiment with PROP1 [10] was 6.78 upbm affinity estimate (log intensity, higher = more binding, comparable within an allelic series); in the experiment with HESX1 [11] it was 6.44 upbm affinity estimate (log intensity, higher = more binding, comparable within an allelic series); with PROP1 [12], 6.47 upbm affinity estimate (log intensity, higher = more binding, comparable within an allelic series); with HESX1 [14], 6.42 upbm affinity estimate (log intensity, higher = more binding, comparable within an allelic series); with HOXA2 [24], 10.4 upbm affinity estimate (log intensity, higher = more binding, comparable within an allelic series); with HOXA2 [25], 7.27 upbm affinity estimate (log intensity, higher = more binding, comparable within an allelic series).
Take AGAGCTCT: the binding signal was 6.34 upbm affinity estimate (log intensity, higher = more binding, comparable within an allelic series) with HESX1 [1]; 10 upbm affinity estimate (log intensity, higher = more binding, comparable within an allelic series) with HOXC10 [26]; 6.42 upbm affinity estimate (log intensity, higher = more binding, comparable within an allelic series) in the experiment with HESX1 [2]; 6.52 upbm affinity estimate (log intensity, higher = more binding, comparable within an allelic series) with ALX1 [5]; 6.57 upbm affinity estimate (log intensity, higher = more binding, comparable within an allelic series) in the experiment with ALX1 [6]; 10.1 upbm affinity estimate (log intensity, higher = more binding, comparable within an allelic series) with HOXC10 [27]. In addition, the binding signal with HESX1 [9] is 6.48 upbm affinity estimate (log intensity, higher = more binding, comparable within an allelic series); in the experiment with HESX1 [11] it was 6.53 upbm affinity estimate (log intensity, higher = more binding, comparable within an allelic series); with HESX1 [14] it was 6.38 upbm affinity estimate (log intensity, higher = more binding, comparable within an allelic series); in the experiment with ALX1 [15], 6.26 upbm affinity estimate (log intensity, higher = more binding, comparable within an allelic series).
AGAGGACC: the binding signal was 6.6 upbm affinity estimate (log intensity, higher = more binding, comparable within an allelic series) in the experiment with HESX1 [1]; 9.07 upbm affinity estimate (log intensity, higher = more binding, comparable within an allelic series) in the experiment with HOXB6 [28]; 6.46 upbm affinity estimate (log intensity, higher = more binding, comparable within an allelic series) with HESX1 [2]; 6.58 upbm affinity estimate (log intensity, higher = more binding, comparable within an allelic series) in the experiment with HESX1 [9]; 6.41 upbm affinity estimate (log intensity, higher = more binding, comparable within an allelic series) with HESX1 [11]; 6.55 upbm affinity estimate (log intensity, higher = more binding, comparable within an allelic series) in the experiment with HESX1 [14]. For the same sequence, the binding signal in the experiment with NKX3-2 [29] was 11.8 upbm affinity estimate (log intensity, higher = more binding, comparable within an allelic series); in the experiment with HOXB6 [30] it was 8.88 upbm affinity estimate (log intensity, higher = more binding, comparable within an allelic series); with NKX3-2 [31] it was 11.8 upbm affinity estimate (log intensity, higher = more binding, comparable within an allelic series).
